Results published in PubChem BioAssay (NCI).
The panel holds about 83,000 compounds, 20% with a hit somewhere; the sample as a whole holds those more often.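 For each line, cells grew in 96-well plates with the test compound present at a single concentration for 48 hours.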 Active and inactive are the calls of the source. Rule for the calls: active = growth percent below 10; inactive = the rest.

Each molecule was assayed on HL-60(TB) leukemia (assay: NCI-60 one-dose screen, 48 h (100 = growth as untreated, 0 = no growth, -100 = all killed)). Details: 10 µM unless noted.

| Compound | growth |
| --- | --- |
| O=C1C(Cl)=C(Nc2ccccc2)C(=O)C(Cl)=C1Nc1ccccc1 | 122% (inactive) |
| COCCCN1CC(O)=C(c2nc(-c3ccc(C)cc3)cs2)C1=N | 84.9% (inactive) |
| O=[N+]([O-])c1ccc(Oc2ccc(-c3ccccc3)cc2)cc1 | 78.7% (inactive) |
| COc1cccc(C(=O)Nc2ccc(CN3CCc4nc5cc(OC)c(OC)cc5cc43)cc2)c1 | 60% (inactive) |
| O=CN1N=C(c2ccc(Cl)cc2)CC1c1cccc(Nc2ccnc3cc(C(F)(F)F)ccc23)c1 (stereo not given) | 31.6% (inactive) |
| Clc1ccc(C2CC(c3cccc(Nc4ccncc4)c3)=NN2c2ccc(Cl)cc2)cc1 (stereo not given) | -45.3% (active) |
| CN1CCN(C2=C(Cl)C(=O)c3ccccc3C2=O)CC1 | 24.8% (inactive) |
| Cc1ccc2nc(-c3cc4c([nH]c5ccccc54)c(-c4ccc(F)c(F)c4)n3)[nH]c2c1 | 48.5% (inactive) |
| CN(C)CCCn1c2c(c3cc(-c4ccco4)ccc3c1=O)C(=O)c1ccccc1-2 | 93.1% (inactive) |
| COc1cc(C=C2C(=O)N(C)C(=O)N(C)C2=O)cc(CN2CCCCC2)c1O | 96.3% (inactive) |
| CCOC(=O)CO | 83.5% (inactive) |
| O=c1[nH]c(=O)n(Cc2ccc(F)cc2)cc1F | 88.7% [50 µM] (inactive) |
| O=[N+]([O-])c1ccc(Sc2ncccn2)c([N+](=O)[O-])c1 | -31.8% (active) |
| O=[N+]([O-])c1cc(Cl)c2[nH]c3c(Cl)cc([N+](=O)[O-])cc3c2c1 | -28.5% (active) |
| Cc1cc(O)c(C(C)(C)C)cc1Sc1cc(C(C)(C)C)c(O)cc1C | -20.9% (active) |
